Results taken from the supplement of paper PMC6555819.

Legend:
Assay in all cases: PBM binding z-score (relative to random genomic background probes); higher = stronger binding; sequences stand for … in GC…GCGATTGACAGCGTAGAATGAAGG
[1] = tested on: FXR:RXRa (NR concentration 270 nM, RXRa partner concentration 90 nM)
Method in brief: (§1)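 Custom Agilent 4×180K protein-binding microarrays carried double-stranded probes. Their 34-nt variable regions held direct-repeat seeds, single-nucleotide variants, half-site ablations and random human genomic background sequences. Arrays were incubated 1 h with ligand-free nuclear receptor dimers in PBS pH 7.4, 2% milk, 0.02% Triton X-100, 1 mM DTT, 0.2 mg/mL BSA and 0.4 mg/ml salmon testes DNA. Antibodies against each partner (one per run) detected binding, and scanned fluorescence was regression-normalized. Binding z-scores use random background probes as reference.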

[2] = tested on: LXRa:RXRa (NR concentration 270 nM, RXRa partner concentration 90 nM)
Method in brief: as §1

[3] = tested on: LXRa homodimer (NR concentration 270 nM)
Method in brief: as §1

[4] = tested on: LXRb:RXRa (NR concentration 270 nM, RXRa partner concentration 90 nM)
Method in brief: as §1

[5] = tested on: LXRb homodimer (NR concentration 270 nM)
Method in brief: as §1

[6] = tested on: PPARa:RXRa (NR concentration 270 nM, RXRa partner concentration 90 nM)
Method in brief: as §1

[7] = tested on: PPARg:RXRa (NR concentration 180 nM, RXRa partner concentration 90 nM)
Method in brief: as §1

[8] = tested on: PPARg:RXRa 270nM:90nM, anti-RXR (NR concentration 270 nM, RXRa partner concentration 90 nM)
Method in brief: as §1

[9] = tested on: PPARg:RXRa 30nM:10nM, anti-RXR (NR concentration 30 nM, RXRa partner concentration 10 nM)
Method in brief: as §1

[10] = tested on: PPARg:RXRa 90nM:30nM, anti-RXR (NR concentration 90 nM, RXRa partner concentration 30 nM)
Method in brief: as §1

| Sequence | PBM binding z-score [1] | PBM binding z-score [2] | PBM binding z-score [3] | PBM binding z-score [4] | PBM binding z-score [5] | PBM binding z-score [6] | PBM binding z-score [7] | PBM binding z-score [8] | PBM binding z-score [9] | PBM binding z-score [10] |
| --- | --- | --- | --- | --- | --- | --- | --- | --- | --- | --- |
| CCTACTGGCCCAAAAAGGTCATTGATGCCGATAA | 3.63 | 4.47 | 3.88 | 4.4 | 1.04 | 4.74 | 1.35 | 2.89 | 0.585 | 1.93 |
| TGAATGATGTTATAAGATCAGGGAACGTTGCAAA | -0.318 | -0.353 | -0.0281 | -0.083 | 0.0619 | 0.0376 | 0.37 | -0.0772 | 0.598 | 0.592 |
| GCTAGTTGGTCAGTACAAGGTCACACACCGGTCG | 2.58 | 2.63 | 2.97 | 2.59 | 0.352 | 3.05 | 1.38 | 1.94 | 0.146 | 1.33 |
| ATCTCTAGGTAAAGGTTCAGTGAATCCCGAGGAT | 0.405 | 0.578 | 0.436 | 0.491 | 0.67 | 2.93 | 4.99 | 5.83 | 3.95 | 5.85 |
| GCATATAGGTAATACAACGTGAAAGTCCGATTGT | -0.622 | -0.502 | -0.205 | -0.638 | -0.368 | 0.333 | 1.02 | 0.49 | 0.28 | 0.431 |
| GGAATGAGGGCAAGTTGATAGCAGAGTTTGATGG | 1.28 | 0.752 | -0.149 | 0.54 | 0.0849 | 2.08 | 1.6 | 1.56 | 0.431 | 0.993 |
| AGAACGAGGGCACGCGGAGTTGATAGCAGAGTAG | 0.925 | 0.696 | -0.442 | 0.259 | -1.01 | 2.58 | 2.36 | 1.91 | 0.448 | 1.26 |
| ACTAGCAGGCCAAGGGTCACTCCAGATTAGTCCG | 2.22 | 2.79 | 0.477 | 2.39 | -0.313 | 4 | 7.89 | 7.08 | 5.52 | 7.48 |
| GCGACTAGGGCATCAGCAGGTTACCATAACTTAA | -0.0195 | -0.0261 | -0.362 | -0.000126 | -0.683 | 0.802 | 1.41 | 1.17 | -0.0852 | 0.611 |
| CCTGCTGGGCCATCAGGTCATTGATATCAACGTT | 1.15 | 0.86 | 0.504 | 1.18 | -0.89 | 1.73 | 0.432 | 1.06 | -0.123 | 0.467 |
| GCTAGTTGGTCGGTAAAAGGTCACACACCGGTCG | 3.17 | 4.03 | 3.77 | 3.81 | 0.63 | 4.74 | 5.58 | 6.73 | 4.85 | 6.87 |
| CCTACTGGGCCATCCAGAGGTCATTGATCATATG | 2.46 | 4.37 | 6.73 | 3.84 | 0.613 | 4.07 | 2.72 | 3.35 | 0.809 | 2.2 |
| CGTCAAAGTTCAATTAAGGTAACGTAAAGCACGC | 6.45 | 5.3 | 3.51 | 3.7 | 2.06 | 4.58 | 4.09 | 4.67 | 1.7 | 3.44 |
| ACAGACAGGTGAGTGAAGCTAACTCAGCTGGACG | -0.673 | -0.375 | -0.787 | -0.865 | -0.79 | -0.342 | 0.546 | -0.404 | -0.443 | -0.258 |
| CCTGACGGGTCACGAGGTTATAGCACGACGAGCG | 5.64 | 4.17 | 0.355 | 3.29 | -0.286 | 5.34 | 5.73 | 5.6 | 1.87 | 3.91 |
| CCGACTGGGGCAAAGGTTACCATTCTCAGTACGA | 1.49 | 1.29 | -0.141 | 2.02 | -0.949 | 5.42 | 11.2 | 9.61 | 8.44 | 11.7 |
| CCTACTGAGCCATCAGGTCATTGATATCAACGTT | 1.58 | 1.47 | 2.08 | 2.26 | 0.649 | 1.79 | 0.302 | 0.843 | 0.137 | 0.472 |
| ATATCTAGGTTAAGGGTCATTCAGGTTGGTTCGC | 5.3 | 5.06 | 3.85 | 4.75 | 2.55 | 6.83 | 11.7 | 10.3 | 10.8 | 12.4 |
| GCTCGGTGGACAAGGTCAGAGCTTTGTCCGTAGA | 1.11 | 1.03 | -0.446 | 0.887 | -1.16 | 2.09 | 0.0962 | 1.14 | -0.712 | 0.499 |
| TCTCGGAGGGCACGAAAGGTCAGAGCTCGACATC | 4.52 | 6.49 | 2.82 | 4.29 | -0.405 | 4.24 | 2.69 | 3.93 | 2.36 | 3.06 |
| TCATATAGGTAAATGCTAGGTGGAAGTCCGATCT | 0.532 | 0.496 | 0.0241 | 0.66 | -0.216 | 0.983 | 0.493 | 2.41 | 3.84 | 2.88 |
| ACTATTAGTAGAGACGAGGGCAACCGATAGGTTG | 0.0303 | 0.0981 | 0.152 | -0.117 | 0.12 | 0.455 | 1 | 1.21 | 0.245 | 0.958 |
| GCTGCTAGGTCAGGTTGGTCAGCTTACGGGTACG | 1.11 | 0.781 | -0.122 | 0.397 | -0.0807 | 1.07 | 0.483 | 0.904 | -0.57 | 0.294 |
| ATATGTAGGTTTCATCCGGGTCATTCAGGCTATG | 1.4 | 1.72 | 0.315 | 2.07 | 0.658 | 3.09 | 2.23 | 2.17 | 0.721 | 1.43 |
